RGS7-Gao = RGS7-Galphao binding modulators, primary screen, biochemical, multiplexed bead flow cytometry. binding response (% of control), % at 10 µM. 220,000 compounds, 0.35% hits. actives lie on both sides; in the data active = binding response below about 49% or above about 150%; inconclusive = no clear call, values can overlap the other calls; inactive = in between;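 also: fluorescent Galphao held in activated GDP-AlF4 state binding bead-coupled RGS7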
RGS4-Gao reg = modulators of RGS4 binding to Galphao, primary screen, biochemical, multiplexed bead flow cytometry. Guanine nucleotide-binding protein G(o) subunit alpha (Homo sapiens), P09471. actives lie on both sides. binding response (% of control), % at 10 µM. 220,000 compounds, 0.33% hits. AID 1415, 2008; in the data active = binding response below about 49% or above about 150%; inactive = in between;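 also: fluorescent Galphao activated with aluminum fluoride binding bead-coupled RGS4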
RGS16-Gao = modulators of RGS16 binding to Galphao, primary screen, biochemical, human proteins, multiplexed bead flow cytometry | AID 1441, 2008 | 220,000 compounds, 0.38% hits | Regulator of G-protein signaling 16 (Homo sapiens) + Guanine nucleotide-binding protein … | binding response (% of control), % at 10 µM | bead-based flow cytometry RGS16-Galphao binding, fluorescence; actives lie on both sides;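 also: Galphao activated by GDP with aluminum fluoride before binding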
Target sequence (O15492 whole entry, looked up): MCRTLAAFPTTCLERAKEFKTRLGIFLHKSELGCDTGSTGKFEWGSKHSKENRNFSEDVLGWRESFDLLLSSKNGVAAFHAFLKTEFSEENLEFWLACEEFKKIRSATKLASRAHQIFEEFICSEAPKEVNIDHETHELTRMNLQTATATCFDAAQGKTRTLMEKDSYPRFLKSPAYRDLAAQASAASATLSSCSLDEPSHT
Target sequence (P09471 whole entry, looked up): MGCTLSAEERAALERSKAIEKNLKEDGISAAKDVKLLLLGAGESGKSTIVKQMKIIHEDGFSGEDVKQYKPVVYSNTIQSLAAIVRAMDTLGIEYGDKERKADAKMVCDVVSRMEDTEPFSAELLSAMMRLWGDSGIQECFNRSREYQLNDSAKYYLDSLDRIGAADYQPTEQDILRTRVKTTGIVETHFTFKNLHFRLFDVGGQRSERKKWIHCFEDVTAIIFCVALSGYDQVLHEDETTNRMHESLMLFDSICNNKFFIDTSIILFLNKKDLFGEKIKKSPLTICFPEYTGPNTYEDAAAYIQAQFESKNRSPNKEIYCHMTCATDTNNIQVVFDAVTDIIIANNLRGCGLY
RGS8-Gao reg = RGS8-Galphao binding modulators, primary screen, biochemical, multiplexed bead flow cytometry | Guanine nucleotide-binding protein G(o) subunit alpha (Homo sapiens), P09471 | actives lie on both sides | response (percent of control binding), % at 10 µM | 220,000 compounds, 0.34% hits; in the data active = response below about 60% or above about 140%; inactive = in between;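 also: Galphao activated as the GDP aluminium fluoride complex binding bead-coupled RGS8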
Avidin bead fluor = green autofluorescence of compounds with avidin beads – biophysical, 488/530 nm, flow cytometry, artefact control, profiling panel | compound fluorescence 488/530 nm; hits give high values | fluorescence (KMESF) at 10 µM | 220,000 compounds, 0.38% hits | AID 1775, 2009; in the data active = fluorescence above about 47
GSH fluor = compound fluorescence on glutathione beads, profiling panel, artefact control, biophysical, 488/530 nm, flow cytometry; GSH beads flow cytometry, compound fluorescence 488/530 nm; hits give high values; 190,000 compounds, 0.25% hits; fluorescence (KMESF) at 10 µM; in the data active = fluorescence above about 89;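 also: glutathione beads carrying GST-tagged Bcl family fusion proteins plus one bare bead set; values are compound well signal with DMSO vehicle wells as background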
RGS-Gao = modulators of RGS–Galpha-o binding, primary screen, biochemical, multiplexed beads, flow cytometry, RGS4/7/8/16/19; 1,600 compounds, 99% hits; RGS4–Galpha-o binding response, % at 10 µM; multiplexed bead flow cytometry; shares compounds with RGS16-Gao;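 also: fluorescently labeled Galpha-o bound to GDP with aluminium fluoride binding biotinylated RGS beads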
Avidin counter = disruption of biotin probe capture by avidin, counter-screen for RGS protein interaction modulators, biochemical, flow cytometry, bead-based; shares compounds with RGS16-Gao; streptavidin beads, fluorescein-biotin binding; inhibition, % at 10 µM; 1,700 tested, under 10 active;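 active = inhibition above 50%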;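 also: median green fluorescence of gated singlet beads compared with DMSO control wells; 0% = DMSO wells and 100% = complete loss of bead fluorescence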
RGS8-Gao single = RGS8-Galphao binding modulators, confirmation, biochemical, multiplexed bead flow cytometry, single concentration; binding response (% of control), % at 10 µM; 1,700 compounds, 3% hits; bead-based flow cytometry RGS8-Galphao binding, fluorescence; actives lie on both sides; shares compounds with RGS16-Gao; in the data active = binding response below about 72% or above about 130%; inactive = in between;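 also: Galphao activated as GDP AlF4 complex before binding bead RGS8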
RGS7-Gao confirm = RGS7-Galphao binding modulators, confirmation, biochemical, multiplexed bead flow cytometry, single concentration. bead-based flow cytometry RGS7-Galphao binding; actives lie on both sides. response (percent of control binding), % at 10 µM. shares compounds with RGS16-Gao. 1,700 compounds, 7.8% hits; in the data active = response below about 75% or above about 130%; inactive = in between;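 also: fluorescent Galphao activated with GDP and aluminum fluoride binding bead-coupled RGS7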
RGS16-Gao conf = modulators of RGS16-Galphao protein binding, confirmation, biochemical, single concentration, multiplexed bead flow cytometry; shares compounds with RGS16-Gao; bead-based flow cytometry; actives lie on both sides; response (% of control binding), % at 10 µM; 1,700 compounds, 4% hits; AID 1838, 2009; in the data active = response below about 74% or above about 130%; inactive = in between;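 also: Galphao activated as the GDP aluminium fluoride complex binding bead-coupled RGS16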
RGS4-Gao confirm = modulators of RGS4-Galphao protein binding, confirmation, biochemical, single concentration, multiplexed bead flow cytometry. shares compounds with RGS16-Gao. 1,700 compounds, 4% hits. AID 1840, 2009. actives lie on both sides. binding response (% of control), % at 10 µM; in the data active = binding response below about 74% or above about 130%; inactive = in between
RGS19-Gao single = regulators of RGS19-Galphao binding, confirmation, biochemical, single point, multiplexed bead flow cytometry; shares compounds with RGS16-Gao; bead-based flow cytometry RGS19-Galphao binding; actives lie on both sides; response (percent of control binding), % at 10 µM; AID 1841, 2009; 1,700 compounds, 5% hits; in the data active = response below about 50% or above about 160%; inactive = in between;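 also: 100% = no compound control and 0% = blank background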
Active calls of the source: *; u = inconclusive; x = no result given; [ ] = another dose, or the depositor's remark. Rows were chosen to be rich in hits. Some 1.2% of all compounds tested hit in one or more screens of this group. Unless noted, no rule for the calls is given here.

SMILES | RGS7-Gao | RGS4-Gao reg | RGS16-Gao | RGS8-Gao reg | Avidin bead fluor | GSH fluor | Avidin counter | RGS8-Gao single | RGS7-Gao confirm | RGS16-Gao conf | RGS4-Gao confirm | RGS19-Gao single | others
CCOC(=O)CC(=O)CSCC(=O)Nc1ccc(C)cc1 | 43* | 47* | 36 | 57* | 4 | 19 | 0 | 105 | 107 | 105 | 106 | 102
CCOC(=O)c1ccc[n+](C(C)C(=O)c2ccc(-c3ccccc3)cc2)c1 (stereo not given) | 99 | 98 | 101 | 99 | 3 | 10 | x | x | x | x | x | x
COc1ccc(Oc2ccccc2/C=C/C(=O)O)cc1 | 98 | 98 | 101 | 100 | 33 | 12 | x | x | x | x | x | x
Cc1cc(C(=O)Nc2ccccc2C#N)n(-c2ccccc2)n1 | 100 | 101 | 101 | 100 | 7 | 29 | x | x | x | x | x | x
CCCCCCCC(=O)NNC(=O)c1c(O)c2ccccc2n(CC)c1=O | 97 | 104 | 101 | 102 | 12 | 9 | x | x | x | x | x | x
Cc1ccc(-c2nn(CC(=O)N3CCOCC3)c(=O)c3ccccc23)cc1S(=O)(=O)N(C)C | u | 163*[activator] | 152 | 116 | 62* | x | 1 | 102 | 102 | 100 | 100 | 110
Cc1ccc(CN2CCN(/N=C/c3cccnc3)CC2)cc1 | 110 | 110 | 260*[activator] | 125 | 6 | 12 | 3 | 99 | 100 | 99 | 98 | 85 | RGS-Gao=110*
O=C(O)/C=C\c1ccccc1Oc1ccc(F)cc1 | 167*[activator] | 127 | 101 | 100 | 89* | 70 | 1 | 103 | 86 | 98 | 97 | 98 | RGS-Gao=127*
CC(=O)Nc1ccc(Nc2ccc(N3C(=O)CCCC3=O)cc2[N+](=O)[O-])cc1 | 47* | 46* | 33 | 53* | 0 | 6 | -3 | 105 | 103 | 107 | 103 | 94
CC1CCCC(C)N1c1nnc(N)s1 (stereo not given) | 55 | 53 | 20* | 57* | 2 | 12 | 0 | 102 | 102 | 103 | 104 | 104 | RGS-Gao=53*
Cc1nc(NC(=O)COC(=O)C2=NNC(=O)CC2)c(Cl)cc1Cl | 97 | 98 | 99 | 100 | 13 | 13 | x | x | x | x | x | x
COc1ccc(NC(=O)CC(=O)Nc2ccc(OC)cc2OC)c(OC)c1 | 174*[activator] | 114 | 110 | 99 | 79* | 31 | -1 | 100 | 101 | 99 | 100 | 103 | RGS-Gao=114*
Cc1ccccc1NC(=O)Cn1nnc(-c2ccc(CN3CCC(C)CC3)cc2)n1 | u | 103 | 102 | 105 | 8 | x | x | x | x | x | x | x

Assay outcomes as filed in PubChem BioAssay.
